Several values for one entry are separate records, joined by “and”; a condition that tells them apart may be missing. Equal entries are not always repeated. Inconclusive results are not listed. Activity calls are given as the source filed them. Calls come from the whole dose curve; as a rule, active = well fitted curve in the direction sought with a large enough effect; inconclusive = small, poorly fitted or top-dose-only effect, or another doubt; inactive = no such curve, though single readings can be large; an effect the other way counts as inactive or inconclusive.

13 compounds from PubChem BioAssay (NCATS) can be followed below.

Assay [1] can be described thus: Primary qHTS for inhibitors of nuclear receptor binding SET domain protein 2 (NSD2) in an RCH-ACV wild type WT cells (2C) (AID 1645877). For activity change, negative = cell killing: % is set by controls: 0 for no effect and ±100 for the full control effect. Note: nearly all actives have a fitted effect of over 70% in size. Note: potency is the fitted concentration of half-maximal effect. In general terms: qHTS replaces the single test concentration by a dilution series.
Assay [2] addresses Metallo-beta-lactamase type 2 (Klebsiella pneumoniae) (UniProt C7C422). As to the kind of experiment: qHTS to identify inhibitors of the New Delhi Metallo-beta-lactamase (NDM): assay validation screen against the NCATS LOPAC Collection (AID 1794843).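 Note: nitrocefin turnover by NDM-1 measured as 485 nm absorbance at plateau; % is set by controls: 0 for no effect and ±100 for the full control effect.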 In short, it runs like this: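 NDM-1 at 2 nM final in 50 mM HEPES pH 7.0 with 1 uM ZnSO4 and 0.01% Tween20 was preincubated with library compounds in DMSO. Nitrocefin (50 uM stock) was then added, and absorbance at 485 nm was read at the kinetic plateau.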

Assay [3] has as its target Glutathione peroxidase 1 (Homo sapiens) (UniProt P07203). As to the kind of experiment: Primary qHTS Assay for Inhibitors of Recombinant Selenoprotein Glutathione Peroxidase 1 (GPX1) (AID 1845191). For activity, negative = inhibition: % is set by controls: 0 for no effect and ±100 for the full control effect. Note: nearly all actives have a fitted effect of over 65% in size. In short, it runs like this: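 Recombinant GPX1 (10 nM final) was preincubated with compound for 30 min at room temperature, then reacted with 1 mM GSH, 0.5 mM CHP, 0.5 mM NADPH and 100 nM glutathione reductase; NADPH fluorescence (340/450 nm) was read at 0 and 15 min.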

Assay [4] in a line: qHTS profiling for inhibitors of Plasmodium falciparum proliferation (AID 504749).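 For activity, negative = inhibition: 0% = DMSO vehicle and full inhibition = artemisinin control.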 Note: nearly all actives have a fitted effect of over 60% in size. Note: potency is the fitted concentration of half-maximal effect. The conditions noted are these: P. falciparum in erythrocytes, SYBR Green DNA, 72 h. The method, boiled down: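 Parasite proliferation within erythrocytes, 72 h exposure. Endpoint: SYBR Green I fluorescence after overnight lysis at room temperature. Controls: 0.29 uM artemisinin, DMSO.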
Assay [5] has as its target Rap guanine nucleotide exchange factor 3 (Homo sapiens) (UniProt O95398). Nature of the assay: Confirmatory qHTS for agonist of cAMP-regulated guanine nucleotide exchange factor 3 (EPAC1) (AID 1645881).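 Note: EPAC1 catalysed release of BODIPY-GDP from Rap1B seen as fluorescence loss; 100% = effect of cAMP agonist control; nearly all actives have a fitted effect of over 75% in size.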
In assay [6] the target is Rap guanine nucleotide exchange factor 4 (Homo sapiens) (UniProt Q8WZA2). As to the kind of experiment: Confirmatory qHTS for agonist of cAMP-regulated guanine nucleotide exchange factor 4 (EPAC2) (AID 1645884). Note: % is set by controls: 0 for no effect and ±100 for the full control effect; nearly all actives have a fitted effect of over 65% in size.
Assay [7] has the same target. Nature of the assay: Confirmatory qHTS for antagonist of cAMP-regulated guanine nucleotide exchange factor 4 (EPAC2) (AID 1645885). Note: nearly all actives have a fitted effect of over 25% in size. Note: potency is the fitted concentration of half-maximal effect.
Assay [8] concerns the target Rap guanine nucleotide exchange factor 3 (Homo sapiens) (UniProt O95398). Nature of the assay: Counterscreen qHTS for agonist of cAMP-regulated guanine nucleotide exchange factor 3 (EPAC1) (AID 1645889). Note: % of control where 0% means no effect; nearly all actives have a fitted effect of over 40% in size. In short, it runs like this: (§1)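 Measured: fluorescence of BODIPY-GDP bound to Rap1B, which falls as exchange proceeds. Conditions include 50 uM competing GDP, 5 and 30 min reads, and a later cAMP challenge for antagonist detection.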
(In general: The purpose of a counterscreen is to sort out artefacts and off-target activity.)

In assay [9] the target is Phospholipid hydroperoxide glutathione peroxidase GPX4 (Homo sapiens) (UniProt P36969). As to the kind of experiment: Primary qHTS Assay for Inhibitors of Recombinant Selenoprotein Glutathione Peroxidase 4 (GPX4) (AID 1845192). Note: nearly all actives have a fitted effect of over 65% in size. The following applies: outcome: dose series up to 50 µM unless noted. In short, it runs like this: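 GR-coupled readout: 100 nM GR, 1 mM GSH, 0.5 mM NADPH; NADPH fluorescence (ex 340/em 450 nm) read at t=0 and after 15 min RT. GPX4 200 nM, preincubated 30 min with compound; substrate 0.5 mM CHP.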

Assay [10] has as its target Catechol O-methyltransferase (Homo sapiens) (UniProt P21964). As to the kind of experiment: Confirmatory Screen for Target Class Profiling of Small Molecule Inhibitors of Methyltransferases (AID 1745852). The following applies: MTase-Glo luminescence, SAH detection, recombinant enzyme; measured here: COMT max response; stronger effect = lower value.
For assay [11], the target named is Guanidinoacetate N-methyltransferase (Homo sapiens) (UniProt Q14353). The assay is described as above. The conditions noted are these: MTase-Glo luminescence, SAH detection, recombinant enzyme; at 57.3 µM (top of the series).
For assay [12], the target named is Nicotinamide N-methyltransferase (Homo sapiens) (UniProt P40261). The description is as above. The following applies: MTase-Glo luminescence, SAH detection, recombinant enzyme; measured here: NNMT max response; stronger effect = lower value.
The target of assay [13] is Phenylethanolamine N-methyltransferase (Homo sapiens) (UniProt P11086). The description is as above. The conditions noted are these: MTase-Glo luminescence, SAH detection, recombinant enzyme; measured here: PNMT max response; stronger effect = lower value.
In assay [14] the target is Rap guanine nucleotide exchange factor 3 (Homo sapiens) (UniProt O95398). As to the kind of experiment: Confirmatory qHTS for antagonist of cAMP-regulated guanine nucleotide exchange factor 3 (EPAC1) (AID 1645880).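 Note: plate controls were DMSO only for no effect and full effect of the ATA control for full effect; nearly all actives have a fitted effect of over 55% in size.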 The method, boiled down:
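Nucleotide exchange uses 100 nM EPAC1, 250 nM RAP1B-BODIPY-GDP and 50 uM GDP, with compounds in a concentration-titration series. After 5 min at room temperature, fluorescence (480 nm ex/540 nm em) is read every 5 min for 30 min. Data are normalized to control ATA and DMSO.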

For assay [15] the target is unchanged. As to the kind of experiment: Counterscreen qHTS for antagonist of cAMP-regulated guanine nucleotide exchange factor 3 (EPAC1) (AID 1645888).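 Note: fluorescence loss as bound BODIPY-GDP is released from Rap1B; % of control where 0% means no effect.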 In short, it runs like this:
as §1

Assay [16] is described as follows: NCATS anti-infectives library activity on HEK293 viability as a counter-qHTS vs the C. elegans viability qHTS (AID 1745854).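 Note: HEK293 cells exposed to compounds for 24 hr before the viability read; % is set by controls: 0 for no effect and ±100 for the full control effect.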 In short, it runs like this:
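Compounds were acoustically plated (several concentrations, 1:5, final up to 41.7 uM), then 1500 HEK293 cells added per well and incubated 24 hr at 37C, 5% CO2. CellTiter-Glo was added and luminescence read after 10 min.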

The mark [17] stands for this setting: at 28.7 µM (top of the series), parasite line A.
[18] abbreviates: at 28.7 µM (top of the series), parasite line B.

Sequence of Rap guanine nucleotide exchange factor 3 (Homo sapiens) (O95398 whole entry, looked up): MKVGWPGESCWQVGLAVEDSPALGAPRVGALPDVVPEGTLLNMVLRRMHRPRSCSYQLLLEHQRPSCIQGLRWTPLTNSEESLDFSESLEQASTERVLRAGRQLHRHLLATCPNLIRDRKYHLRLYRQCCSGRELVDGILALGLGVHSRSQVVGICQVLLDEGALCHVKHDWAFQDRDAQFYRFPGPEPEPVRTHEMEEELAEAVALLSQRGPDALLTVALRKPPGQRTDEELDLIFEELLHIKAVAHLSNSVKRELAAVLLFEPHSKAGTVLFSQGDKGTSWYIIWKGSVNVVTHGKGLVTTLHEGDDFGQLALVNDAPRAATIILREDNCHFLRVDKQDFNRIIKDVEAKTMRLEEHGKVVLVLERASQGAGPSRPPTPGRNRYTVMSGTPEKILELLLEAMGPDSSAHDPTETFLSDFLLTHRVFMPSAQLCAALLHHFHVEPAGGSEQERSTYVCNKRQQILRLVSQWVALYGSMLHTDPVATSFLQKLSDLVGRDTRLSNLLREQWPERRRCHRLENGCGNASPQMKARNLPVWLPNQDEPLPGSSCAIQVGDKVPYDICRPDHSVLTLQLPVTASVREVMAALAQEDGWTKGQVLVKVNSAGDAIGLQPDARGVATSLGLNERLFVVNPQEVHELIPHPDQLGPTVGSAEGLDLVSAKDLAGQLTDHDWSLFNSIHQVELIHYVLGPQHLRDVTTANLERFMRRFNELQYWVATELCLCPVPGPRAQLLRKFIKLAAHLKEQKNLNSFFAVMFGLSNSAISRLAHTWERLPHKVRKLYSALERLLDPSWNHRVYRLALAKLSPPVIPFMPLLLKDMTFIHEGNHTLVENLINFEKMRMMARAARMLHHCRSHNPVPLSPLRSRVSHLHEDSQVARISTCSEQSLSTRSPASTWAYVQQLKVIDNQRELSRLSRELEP
Sequence of Metallo-beta-lactamase type 2 (Klebsiella pneumoniae) (C7C422 whole entry, looked up): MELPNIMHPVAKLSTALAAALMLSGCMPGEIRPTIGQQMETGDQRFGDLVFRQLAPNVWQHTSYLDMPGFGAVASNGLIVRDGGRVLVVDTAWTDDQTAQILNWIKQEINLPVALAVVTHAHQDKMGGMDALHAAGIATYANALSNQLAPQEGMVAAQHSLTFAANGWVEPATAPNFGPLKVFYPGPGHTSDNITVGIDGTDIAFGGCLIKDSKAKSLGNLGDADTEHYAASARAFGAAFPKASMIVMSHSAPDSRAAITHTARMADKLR
Sequence of Rap guanine nucleotide exchange factor 4 (Homo sapiens) (Q8WZA2 whole entry, looked up): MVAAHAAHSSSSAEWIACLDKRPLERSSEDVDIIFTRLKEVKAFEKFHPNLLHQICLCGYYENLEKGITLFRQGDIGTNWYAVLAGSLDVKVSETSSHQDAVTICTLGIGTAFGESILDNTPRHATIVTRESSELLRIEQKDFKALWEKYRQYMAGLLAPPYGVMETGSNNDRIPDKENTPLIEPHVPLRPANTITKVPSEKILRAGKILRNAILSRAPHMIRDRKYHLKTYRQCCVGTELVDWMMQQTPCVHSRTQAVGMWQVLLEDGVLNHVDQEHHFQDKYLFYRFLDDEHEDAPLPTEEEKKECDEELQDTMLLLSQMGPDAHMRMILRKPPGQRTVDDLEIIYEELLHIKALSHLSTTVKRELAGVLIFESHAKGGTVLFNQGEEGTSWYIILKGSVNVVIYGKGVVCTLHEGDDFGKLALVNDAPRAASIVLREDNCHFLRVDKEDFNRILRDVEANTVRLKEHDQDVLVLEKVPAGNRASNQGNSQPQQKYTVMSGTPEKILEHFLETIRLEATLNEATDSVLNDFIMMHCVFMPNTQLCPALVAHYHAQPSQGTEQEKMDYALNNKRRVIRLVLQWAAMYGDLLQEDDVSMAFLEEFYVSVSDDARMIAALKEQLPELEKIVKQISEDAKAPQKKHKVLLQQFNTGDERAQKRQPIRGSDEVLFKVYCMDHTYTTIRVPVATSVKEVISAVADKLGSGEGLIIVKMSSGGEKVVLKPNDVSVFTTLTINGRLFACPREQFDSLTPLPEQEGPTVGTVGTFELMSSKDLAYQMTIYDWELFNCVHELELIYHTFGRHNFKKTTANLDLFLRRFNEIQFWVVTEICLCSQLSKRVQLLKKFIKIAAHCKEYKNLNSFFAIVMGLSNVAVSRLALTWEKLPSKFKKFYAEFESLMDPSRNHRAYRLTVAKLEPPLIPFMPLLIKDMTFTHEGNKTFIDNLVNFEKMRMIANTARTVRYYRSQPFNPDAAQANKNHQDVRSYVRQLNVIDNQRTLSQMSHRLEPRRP
Sequence of Phospholipid hydroperoxide glutathione peroxidase GPX4 (Homo sapiens) (P36969 whole entry, looked up): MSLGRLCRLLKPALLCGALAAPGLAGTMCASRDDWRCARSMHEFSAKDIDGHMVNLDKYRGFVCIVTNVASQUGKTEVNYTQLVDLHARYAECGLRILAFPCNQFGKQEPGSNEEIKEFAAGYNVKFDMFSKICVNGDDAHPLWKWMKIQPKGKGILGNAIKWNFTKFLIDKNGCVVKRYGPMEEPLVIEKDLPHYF
Sequence of Glutathione peroxidase 1 (Homo sapiens) (P07203 whole entry, looked up): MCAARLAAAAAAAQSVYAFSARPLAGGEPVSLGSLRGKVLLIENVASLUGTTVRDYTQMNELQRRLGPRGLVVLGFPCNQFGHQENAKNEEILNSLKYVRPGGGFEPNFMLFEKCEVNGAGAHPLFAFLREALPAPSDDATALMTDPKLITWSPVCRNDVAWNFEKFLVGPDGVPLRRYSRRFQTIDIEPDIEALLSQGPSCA
Sequence of Nicotinamide N-methyltransferase (Homo sapiens) (P40261 whole entry, looked up): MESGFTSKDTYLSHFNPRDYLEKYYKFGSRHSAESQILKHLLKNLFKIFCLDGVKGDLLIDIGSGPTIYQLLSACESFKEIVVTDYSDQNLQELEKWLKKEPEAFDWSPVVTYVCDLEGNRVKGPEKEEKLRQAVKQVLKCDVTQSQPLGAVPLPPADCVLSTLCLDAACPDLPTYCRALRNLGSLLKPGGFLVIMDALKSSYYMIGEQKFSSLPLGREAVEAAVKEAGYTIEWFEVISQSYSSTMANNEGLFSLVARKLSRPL
Sequence of Catechol O-methyltransferase (Homo sapiens) (P21964 whole entry, looked up): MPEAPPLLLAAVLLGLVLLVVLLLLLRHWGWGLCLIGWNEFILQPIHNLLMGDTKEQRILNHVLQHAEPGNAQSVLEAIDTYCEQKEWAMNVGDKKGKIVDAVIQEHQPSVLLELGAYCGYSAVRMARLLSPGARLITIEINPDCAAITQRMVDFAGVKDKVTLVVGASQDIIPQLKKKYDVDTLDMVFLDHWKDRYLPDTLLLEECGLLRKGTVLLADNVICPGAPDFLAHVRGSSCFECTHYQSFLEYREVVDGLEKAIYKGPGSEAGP
Sequence of Phenylethanolamine N-methyltransferase (Homo sapiens) (P11086 whole entry, looked up): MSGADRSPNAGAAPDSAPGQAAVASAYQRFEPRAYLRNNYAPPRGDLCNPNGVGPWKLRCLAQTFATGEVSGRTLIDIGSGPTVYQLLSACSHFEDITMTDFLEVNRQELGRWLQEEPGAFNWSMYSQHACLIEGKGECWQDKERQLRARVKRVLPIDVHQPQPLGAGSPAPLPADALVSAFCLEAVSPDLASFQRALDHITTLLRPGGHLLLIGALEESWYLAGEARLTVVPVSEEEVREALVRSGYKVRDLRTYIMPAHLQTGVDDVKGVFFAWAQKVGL

`CCOC(=O)c1cnc2c(cnn2CC)c1NN=C(C)C`: the Potency entry in assay [1], in assay [2] and in assay [3] was “inactive” in each case. Besides, the activity, negative = inhibition was 15.4% (inactive) in assay [4] (setting [17]) and -4.13% (inactive) in [4] (setting [18]).
For `CCOC(=O)C1=C(C)NC(C)=C(C(=O)OC)C1c1cccc(Cl)c1Cl` (configuration not stated), the Potency result in assay [5], in [6], in assay [2] and in assay [3] was “inactive” throughout. Besides, in assay [7], the Potency is 49.4 µM (active) and 47.8 µM (active). The outcome in [8] and in assay [9] was “inactive” in each case. The activity, negative = inhibition in [4] (setting [17]) is -7.27% (inactive); in assay [4] (setting [18]), -5.02% (inactive).
Take `NC(N)=N/N=C/c1c(Cl)cccc1Cl`: the figures for the activity in assay [10], in [12] and in assay [13] were -0.724%, -52.2% and -1.71%, respectively. In assay [11], the activity change, negative = inhibition was found to be 0.25%. Moreover, the Potency entry in [2] and in assay [3] was “inactive” in each case. The outcome in [9] is “inactive”.
For `CCCCCCCC/C=C\CCCCCCCC(=O)NCc1ccc(O)c(OC)c1`, the figures for the Potency in assay [1] and in assay [4] (parasite line A) were 3.35 µM (active) and 7.08 µM (active), respectively. Besides, the Potency entry in assay [2] was “inactive”.
Turning to `CCOC(=O)C1=C(C)NC(C)=C(C(=O)OC)C1c1cccc([N+](=O)[O-])c1` (configuration not stated), the outcome in assay [14] and in assay [9] was “inactive” in each case. In addition, the Potency result in [5], in assay [2] and in assay [3] was “inactive” each time.
Take `CCN(CC)CCNC(=O)c1ccc(NC(C)=O)cc1`: the Potency entry in [1] and in assay [2] was “inactive” throughout. The outcome in assay [9] was “inactive”. The activity, negative = inhibition in assay [4] (setting [17]) was 9.9% (inactive); in [4] (setting [18]) it was 23.7% (inactive).
Consider `Cc1nc2sccn2c(=O)c1CCN1CCC(=C(c2ccc(F)cc2)c2ccc(F)cc2)CC1`, for which, in [14], the outcome is “inactive”. Further, the Potency result in assay [5], in [6], in [2] and in [3] was “inactive” in each case. For the same compound, the Potency in [7] is 44.1 µM (active).
Consider `Cc1nc2c([nH]1)c(=O)n(C)c(=O)n2Cc1ccco1`, for which the Potency result in assay [1] and in assay [2] was “inactive” in each case. Also, the outcome in assay [9] was “inactive”. Also, the activity, negative = inhibition in [4] (setting [17]) was -3.89% (inactive); in assay [4] (setting [18]), -2.06% (inactive).
Turning to `COc1cc(Cc2cnc(N)nc2N)cc(OC)c1OC`, the outcome in [14], in [15], in assay [8] and in assay [16] was “inactive” throughout. Besides, the Potency entry in [5], in assay [6], in assay [7] and in assay [2] was “inactive” in each case.
Consider `CN(C(=O)CCCOc1ccc2[nH]c(=O)ccc2c1)C1CCCCC1`, for which the Potency result in assay [1] and in [2] was “inactive” each time. The activity, negative = inhibition in assay [4] (setting [17]) is -9.28% (inactive); in [4] (setting [18]), 16% (inactive).
On to `O=C(O)CN(CCOCCOCCN(CC(=O)O)CC(=O)O)CC(=O)O`, for which the activity change, negative = cell killing in assay [1] was -1.31% [at 0.588 µM] (inactive). For the same compound, the Potency entry in assay [2] was “inactive”. Also, the outcome in assay [9] is “inactive”. Besides, the activity, negative = inhibition in assay [4] (setting [17]) was 8.03% (inactive); in assay [4] (setting [18]), 13.7% (inactive).
In the case of `CN(C)CCOC(=O)COc1ccc(Cl)cc1`, the Potency entry in assay [1], in assay [2] and in assay [3] was “inactive” in each case. The activity, negative = inhibition in [4] (at 12.8 µM (top of the series), parasite line A) is 18.7% (inactive); in [4] (at 12.8 µM (top of the series), parasite line B) it was -4.94% (inactive).
Turning to `FC(F)(F)c1ccccc1-n1ccnc1`, the Potency result in [1], in assay [2] and in assay [3] was “inactive” throughout. The activity, negative = inhibition is 11.5% (inactive) in assay [4] (setting [17]) and -3.4% (inactive) in [4] (setting [18]).
